# Data as given in PubChem BioAssay (NCI).
# Compounds without any hit were thinned out: in the full panel of roughly 79,000, 15% have a hit. A number with no mark means an inactive call. Active and inactive are the calls of the source. Rule as the data show it: active = growth inhibition above about 70%; inactive = the rest.
# Key:
# [1] = NCI Yeast Anticancer Drug Screen. Data for the rad50 strain (AID 155);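 also: 0% = growth of vehicle-only cultures of the same strain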; details: S. cerevisiae rad50 strain growth inhibition, active compounds read high
# How it was run: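 A DNA repair-deficient yeast mutant serves as the test organism; compound-induced growth inhibition is calculated against vehicle-treated cells.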
# [2] = NCI Yeast Anticancer Drug Screen. Data for the mec2-1 strain (AID 157); details: S. cerevisiae mec2-1 strain, active compounds read high
# How it was run: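 mec2-1 yeast strain, carrying an alteration in DNA damage repair or cell cycle control, was exposed to compounds; growth inhibition was measured relative to vehicle-treated controls.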
# [3] = NCI Yeast Anticancer Drug Screen. Data for the sgs1 mgt1 strain (AID 161);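 also: 0% = growth of cultures given vehicle only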; details: S. cerevisiae sgs1 mgt1 strain, active compounds read high
# How it was run: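 Growth of a repair-deficient yeast mutant was monitored after compound treatment and expressed as inhibition relative to vehicle-treated cultures.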
# [4] = NCI Yeast Anticancer Drug Screen. Data for the cln2 rad14 strain (AID 165);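 also: 0% = growth equal to vehicle treated cultures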; details: S. cerevisiae cln2 rad14 strain, active compounds read high
# How it was run: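 Yeast carrying cln2 and rad14 alterations (cell cycle control and DNA damage repair) were exposed to compounds. Growth inhibition was measured against vehicle-treated controls.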
# [5] = NCI Yeast Anticancer Drug Screen. Data for the bub3 strain (AID 167); details: S. cerevisiae bub3 mutant strain, active compounds read high
# How it was run: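 Inhibition values come from growth of compound-treated mutant yeast normalised to vehicle-treated controls.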
# [6] = NCI Yeast Anticancer Drug Screen. Data for the mlh1 rad18 strain (AID 175); details: S. cerevisiae mlh1 rad18 strain growth inhibition, active compounds read high
# How it was run: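 Growth inhibition of the yeast strain was measured after compound exposure and expressed relative to vehicle-treated controls. The strain carries defined defects in DNA damage repair.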
# [7] = at 5.0 µM (retest, dose inferred, filed as 0.5)
# [8] = at 50.0 µM (retest, dose inferred, filed as 5.0)
SMILES,"growth inhibition [1, 7]","growth inhibition [1, 8]",growth inhibition ([1]; at 50.0 µM),"growth inhibition [2, 7]","growth inhibition [2, 8]",growth inhibition ([2]; at 50.0 µM),"growth inhibition [3, 7]","growth inhibition [3, 8]",growth inhibition ([3]; at 50.0 µM),"growth inhibition [4, 7]","growth inhibition [4, 8]",growth inhibition ([4]; at 50.0 µM),"growth inhibition [5, 7]","growth inhibition [5, 8]",growth inhibition ([5]; at 50.0 µM),"growth inhibition [6, 7]","growth inhibition [6, 8]",growth inhibition ([6]; at 50.0 µM)
CC1(CO)CCCC2(C)C3=C(CCCC3)CCC12 (configuration not stated),-102%,94% (active),-3.55%,-56%,96% (active),52.1%,-60%,96% (active),46.1%,-60%,95% (active),10.1%,-67%,95% (active),42%,-108%,95% (active),46.4%
N#Cc1ccc2nc3ccc(N)cc3nc2c1,-22%,96% (active),79.2% (active),4%,76% (active),39.1%,-18%,86% (active),20.1%,-6%,82% (active),10.6%,-13%,82% (active),43.3%,-5%,96% (active),48%
COc1ccc(/C=C/c2ccnnc2)c(OC)c1OC,-7%,6%,53.2%,-3%,8%,79.5% (active),-6%,5%,28.6%,-4%,39%,52.8%,-5%,15%,39.3%,-6%,2%,93.7% (active)
CCN(CC)c1c(C(=O)/C=C/c2ccc(OC)cc2)c(-c2ccccc2)nn(C)c1=O,17%,17%,78.1% (active),8%,8%,72.5% (active),5%,5%,69%,9%,9%,77% (active),-4%,-4%,71.3% (active),8%,8%,70.2% (active)
O=S1(=O)c2ccccc2C(Br)C1Br (configuration not stated),31%,98% (active),99.2% (active),30%,99% (active),99.5% (active),27%,99% (active),58.4%,22%,99% (active),99% (active),25%,98% (active),99.6% (active),56%,99% (active),99.3% (active)
C/C(=N/NC(=S)N1CCCC1)c1cccc(/C(C)=N\NC(=S)N2CCCC2)n1,11%,12%,15.2%,13%,28%,-14.9%,-17%,-4%,-6.45%,1%,-4%,-3.15%,-3%,5%,-8.05%,17%,18%,1.65%
NC(=O)N/N=C/c1ccc(Cl)s1,4%,42%,94.4% (active),4%,21%,59%,2%,31%,88.8% (active),-1%,10%,52.5%,3%,35%,82.5% (active),1%,31%,89.2% (active)
FC(F)(F)c1[nH]nc(-c2ccc(Cl)cc2)c1N=NN1CCOCC1,98% (active),96% (active),94.6% (active),99% (active),94% (active),95.8% (active),99% (active),94% (active),95.4% (active),99% (active),98% (active),91.2% (active),99% (active),98% (active),82.5% (active),99% (active),97% (active),93.6% (active)
O=C(Nc1cccc(Cl)c1)c1ccc([N+](=O)[O-])cc1,10%,8%,-8.65%,-11%,-6%,-10.8%,6%,4%,-12.7%,4%,17%,-27.4%,23%,32%,-6.8%,17%,26%,-0.9%
